In PubChem BioAssay (EPA / NIEHS) one finds outcome and AC50 data, which are given here for 40 compounds.

The source made the active and inactive calls. Rule for the calls: active = hit-call score of the fitted dose curve at least 0.9, where 1 is the maximum; inactive = score below 0.9.

The experiment can be described thus: ATG_Ets_CIS: Attagene CIS-FACTORIAL HepG2 Assay for human Erythroblast Transformation Specific (ETS) (AID 2282941). The note with it: HepG2 ETS cis-reporter transcription, actives raise or lower the signal. The procedure:
ATG_CIS is a cell-based, multiplexed-readout assay that uses HepG2, a human liver cell line, with measurements taken at 24 hours after chemical dosing in a 24-well plate.ATG_Ets_CIS is one of 52 assay component(s) measured or calculated from the ATG_CIS assay. It is designed to make measurements of mRNA induction, a form of inducible reporter, as detected with fluorescence intensity signals by Reverse transcription polymerase chain reaction (RT-PCR) and Capillary electrophoresis technology.Data from the assay component ATG_Ets_CIS was analyzed into 1 assay endpoint. This assay endpoint, ATG_Ets_CIS, was analyzed with bidirectional fitting relative to DMSO as the negative control and baseline of activity. Using a type of inducible reporter, measures of mRNA for gain or loss-of-signal activity can be used to understand the reporter gene at the transcription factor-level as they relate to the gene ETS1. Furthermore, this assay endpoint can be referred to as a primary readout, because this assay has produced multiple assay endpoints where this one serves a reporter gene function. To generalize the intended target to other relatable targets, this assay endpoint is annotated to the dna binding intended target family, where the subfamily is winged helix-turn-helix.
Human liver HepG2 cells are transiently transfected with multiple reporter transcription units (MRTUs) in 6-well plates using FuGene 6 reagent (Roche; 3 ml FuGene/1 mg DNA). The MRTU constructs are regulated by a cis-regulating element (promoter). […] A major difference between the CIS and TRANS system is that in CIS activities of endogenous TFs are measured, whereas the TRANS assay evaluates changes in activities of exogenous, chimeric NR-Gal4 proteins. […] At the end of 24 hour incubation, total RNA was isolated using TriZol reagent (Invitrogen). The isolated RNA is then reverse-transcribed using oligo(dT) primer and Mo-MLV reverse transcriptase (Invitrogen) with DNAse I (Ambion) treatment for 30 min. The one-tenth of the produced cDNA was amplified by PCR using Taq DNA polymerase (Invitrogen) and two reporter sequence-specific primers. The PCR products were fluorescently labeled by primer extension with 6-arboxyfluorescein (6-FAM) 5'-labeled reporter sequence-specific primer (2 min at 95 C, 20 s at 68 C and 10 min at 72 C) and these products were digested with 5U of HpaI (New England Biolabs) for 2h at 37 C. The fragments were purified using Qiaquick PCR columns (Qiagen), analyzed on an ABI 3130xL genetic analyzer (Applied Biosystems) with peak positions identified by using a set of X-rhodamine (ROX)-labeled MapMarker1000 molecular weight standards (BioVentures). The raw capillary electrophoresis data was processed using Attagraph software (Attagene).
`CC(C)c1ccc2c(C(C)C)cc(C(C)C)c(S(=O)(=O)O)c2c1`: the compound was classed as inactive. Regarding `CC(=O)c1ccc2c(c1)CCCC2`, the compound was classed as inactive.

As for `CCCCCC/C=C\CCCCCCCC(=O)O`, the result was inactive. Take `NC(=O)NNC(N)=O`: the result was inactive.

`C1CN(SSN2CCOCC2)CCO1`: the compound was classed as inactive. As for `O=C(O)c1ccccc1Nc1cccc(C(F)(F)F)c1`, the compound was called inactive. The same measure, in the same setting: to `CC=C1CC2C=CC1C2` (stereo not given) belongs “inactive”; to `CCC(C)(C)C1CCCCC1OC(C)=O` (stereo not given), “inactive”.

With `O=C(Nc1ccccc1)c1ccccc1O`, the AC50 was 100 µM (active). Take `O=C1CCCN1CCO`: the compound was called inactive.

On to `NC(=O)OCC(COC(N)=O)c1ccccc1`, for which the result was inactive. Same read-out and setting: next, `C1=CCCC1`: “inactive”; `O=C(Nc1cccc(C(F)(F)F)c1)c1cc(Br)cc(Br)c1O`: “inactive”; `CCCCCCCOC(=O)CCC`: “inactive”. As for `Cc1cc(=O)n(-c2ccccc2)n1C`, the compound was called inactive. As for `Cc1cccc(C(=O)O)c1`, the compound was called inactive.

Take `CC(=O)OCC(C)OC(C)=O` (stereo not given): the compound was classed as inactive. In the case of `CC(C)(Oc1ccc(C2CC2(Cl)Cl)cc1)C(=O)O` (stereo not given), the compound was called inactive. For the compound `c1ccc(CCCc2ccncc2)cc1`, the AC50 was 155 µM (active). For `C=CC(=O)OCC(Br)CBr` (stereo not given), the call was inactive. For `Oc1ccc(Cl)cc1Cc1cc(Cl)ccc1O`, the AC50 was 6.68 µM (active).

As for `CC1(C)O[C@@H]2C[C@H]3[C@@H]4C[C@H](F)C5=CC(=O)CC[C@]5(C)[C@H]4[C@@H](O)C[C@]3(C)[C@]2(C(=O)CO)O1`, the result was inactive.

As to `O=C(OCC1CCC2OC2C1)C1CCC2OC2C1` (stereo not given), the outcome was inactive.

For the compound `CC(C)c1ccc2c(c1)CC[C@H]1[C@](C)(CN)CCC[C@]21C`, the compound was classed as inactive.

On to `CN1C(=O)N(C)C(O)C1O` (stereo not given), for which the result was inactive. Turning to `CC(C)c1ccc2cc(C(C)C)ccc2c1`, the outcome was inactive.

For `C1=Cc2ccccc2C1`, the outcome was inactive.

`CC(=O)Oc1ccc(C(C)=O)cc1`: the call was inactive. `O=c1[nH]c(=O)c2[nH]c(=O)[nH]c2[nH]1`: the result was inactive. Take `COC(=O)c1c(C)cc(O)c(C)c1O`: the outcome was inactive. For the compound `CC(C)(C)c1ccc(OC(=O)c2ccccc2O)cc1`, the result was inactive. On to `O=C(O)C(c1ccc(Cl)cc1)c1ccc(Cl)cc1`, for which the call was inactive. For the compound `CC(C)c1ccc(C=O)cc1`, the compound was classed as inactive.

With `CC=CCO`, the outcome was inactive. `CC(=O)OC1C2(C)CCC(C2)C1(C)C` (stereo not given): the call was inactive. On the same count and under the same terms, next, `CC(=O)CC(N)=O`: “inactive”; `FC(F)(F)C(=NOCC1OCCO1)c1ccc(Cl)cc1`: “inactive”; `CC(=O)Nc1ccc2c(c1)Cc1cc(NC(C)=O)ccc1-2`: “inactive”. Turning to `CCCc1ccc(OC)cc1`, the compound was called inactive. `C[Si](C)O[Si](C)(C)O[Si](C)(C)O[Si](C)C`: the call was inactive.

Broadly, the AC50 is the concentration at which the activity in the assay is half-maximal.
